Screening data deposited in PubChem by National Center for Advancing Translational Sciences (NCATS).
KB-V1 cytotox: KB-V1 MDR subline cytotoxicity. KB-V1 MDR cells viability, CellTiter-Glo, 72 h. Potency, µM (top dose mostly 46.1 µM), most hits filed as cytotoxic. hit rate 3.4% among 400,000. AID 1347076; also: % is scaled to controls: 0 for no effect and ±100 for the full control effect; nearly all actives have a fitted effect of over 60% in size
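Following 72 h at 37 degrees C with compound, KB-V1 cell viability was read by CellTiter-Glo luminescence, medium being phenol-red-free DMEM plus 10% FBS; concentration-response parameters came from normalized, curve-fitted qHTS data.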
TSG101-PTAP inh: blocks PTAP/TSG101 interaction to inhibit HIV-1 budding | Fluorescence polarization, FITC-PTAP peptide / Tsg101 binding | Potency, µM (series often up to 115 µM), without a hit: top-dose activity change, negative = inhibition, usual class: inhibitors | 340,000 tested, under 10 active; active = well fitted inhibition curve with a large enough effect in the main read-out, with a control signal flat, not every such curve was filed as active; inconclusive = small, poorly fitted or top-dose-only effect, or effect the other way, or a change in a side signal; inactive = no such curve, though single readings can be large or run the other way; also: % of control where 0% means no effect
Target sequence (Q99816 whole entry, looked up): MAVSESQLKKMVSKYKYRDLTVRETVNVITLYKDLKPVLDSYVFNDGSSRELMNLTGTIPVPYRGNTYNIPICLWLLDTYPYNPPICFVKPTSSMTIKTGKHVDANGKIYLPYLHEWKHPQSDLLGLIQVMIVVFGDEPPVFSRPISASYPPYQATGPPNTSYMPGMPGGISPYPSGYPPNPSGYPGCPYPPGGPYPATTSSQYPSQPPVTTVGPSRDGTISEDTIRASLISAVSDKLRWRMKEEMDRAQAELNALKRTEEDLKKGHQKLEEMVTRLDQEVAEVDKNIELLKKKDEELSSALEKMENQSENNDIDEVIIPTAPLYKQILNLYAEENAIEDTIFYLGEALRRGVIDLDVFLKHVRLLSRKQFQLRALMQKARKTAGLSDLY
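FP read-out: FITC-PTAP peptide, 50 nM final, binding Tsg101 binding domain, 10 uM final; 20 min, r.t.; 10 mM HEPES pH 7.5, 0.15 M NaCl, 0.01% Tween 20, 3 mM EDTA, 0.1 mM TCEP.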
SW480 rerep: inducers of DNA re-replication in SW480 colon cancer cells; hit rate 1.8% among 340,000; Potency, µM (titrated, usually from 46.1 µM), without a hit: at the highest dose re-replication activation, most hits filed as activators; AID 624297; SW480 DNA re-replication, Hoechst DNA content imaging, 48 h; also: % of control where 0% means no effect; nearly all actives have a fitted effect of over 55% in size
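Image-based read-out: total Hoechst fluorescence of nuclei (405 nm excitation, 500-530 nm emission), with hits raising the fraction of high-intensity nuclei. SW480 colon cells incubated 48 hr with compounds at 37 C.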
KB-3-1 tox: KB-3-1 parental cell cytotoxicity; AID 1347075; Potency, µM (top dose mostly 46.1 µM), actives largely listed as cytotoxic; KB-3-1 viability, CellTiter-Glo ATP luminescence, 72 h; hit rate 1.4% among 400,000; also: % is scaled to controls: 0 for no effect and ±100 for the full control effect; nearly all actives have a fitted effect of over 60% in size
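72 h, 37 °C compound treatment of KB-3-1 parental cells; CellTiter-Glo added, 10 min, luminescence read. Data corrected against DMSO-only plates and normalized before curve fitting.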
MCF10A rereplic: induces DNA re-replication in MCF 10a normal breast cells. Potency, µM (series often up to 46.1 µM), without a hit: at the top dose activity, positive = re-replication, actives largely listed as activators. AID 624296. hit rate 2.9% among 350,000. MCF 10A DNA re-replication, Hoechst nuclear intensity, 48 h; also: % of control where 0% means no effect; nearly all actives have a fitted effect of over 50% in size
PINK1 expr mod: changes PINK1 expression; PINK1 immunofluorescence, high-content cytometry, 24 h; Potency, µM (titrated, usually from 76.6 µM), inactives show top-dose activation (PINK1 increase), actives largely listed as activators; hit rate 0.2% among 410,000; AID 624263; active = well fitted activation curve with a large enough effect; inconclusive = small, poorly fitted or top-dose-only effect; cell line not stated here; also: % of control where 0% means no effect; nearly all actives have a fitted effect of over 65% in size
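Cells are seeded, rested 12 hours, then given compound at five concentrations or DMSO for 24 hours. After fixation, blocking and antibody staining, PINK1 amount and mitochondrial localization are scored; CCCP serves as control.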
Starred values were filed as active, the others as inactive; i = inactive; ? = inconclusive; nt = not tested or not shown; [ ] = remark or other dose. Most compounds without a hit are left out; they make up all but 6.8% or so of the library. Unless noted, calls follow the shape of the dose curve; as a rule, active = well fitted curve in the direction sought with a large enough effect; inconclusive = small, poorly fitted or top-dose-only effect, or another doubt; inactive = no such curve, though single readings can be large; an effect the other way counts as inactive or inconclusive. Potency is read from the fitted curve at half-maximal effect.

SMILES	KB-V1 cytotox	TSG101-PTAP inh	SW480 rerep	KB-3-1 tox	MCF10A rereplic	PINK1 expr mod
CCCCn1c(SC(C)C(=O)c2ccc(OC)cc2)nc2cc(S(N)(=O)=O)ccc21 (stereo not given)	i	-5.3%	27.2%	i	?	1.0%[38.3 µM]
CCOc1ccc(NCc2nc3ccccc3n2CCOc2ccccc2)cc1	?	-3.3%	?	?	?	?
O=c1c(Cc2c(F)cccc2Cl)c(O)ccn1C1CCCCCC1	i	-3.8%	-31.9%	i	0.184µM*	4.3%
CN(C)c1ccc(/C=C/N2C=CCc3c2ccc2ccccc32)cc1	?	nt	nt	0.581µM*	nt	nt
Cn1c(SCC(=O)Nc2ccccc2)nc2c([nH]c3ccccc32)c1=O	i	0.5%	-12.5%	i	18.4µM*	4.3%
NC(=O)/C=C/C(=O)Nc1ccc(Cl)cc1	i	-0.2%	17.7%	i	14.6µM*	0.1%
CCCCNc1ncnc2c1cnn2-c1ccc(Cl)cc1	?	-9.5%	8.2µM*	1.64µM*	?	8.4%
Fc1ccc(CN2CCN3CCCC3C2C2CCCCC2)cc1F (stereo not given)	i	-5.9%	?	i	20.6µM*	10.2%
CC(=C/c1ccccc1)/C=N/NC(=O)c1ccc2nc[nH]c2c1	i	0.2%	-1.0%	i	?	-1.6%
CCOc1ccc(NC(=O)CSc2nc(-c3ccccc3)c3cc(OCC)ccc3n2)cc1	nt	nt	nt	nt	nt	1.9%
Cc1ccc2nc(NC(=O)CCNS(=O)(=O)c3cccs3)sc2c1	?	-3.5%	-1.8%	i	?	-1.3%
O=C1CC(c2cc(F)ccc2F)c2cc3c(cc2N1)CCC3 (stereo not given)	i	1.0%	?	4.61µM*	?	6.8%
CC(C)[C@H]1c2ccc(F)cc2CC[C@@]1(CCN(C)CCCc1nc2ccccc2[nH]1)OC(=O)C1CC1	20.6µM*	nt	nt	?	nt	-1.0%
CCc1ccccc1NC(=O)CN(C)C(=O)CSc1nnc(Nc2ccc(C)cc2)s1	14.6µM*	0.9%	-50.7%	i	-36.4%	7.8%
CCCCSc1nc(CCC)cc(=O)[nH]1	i	-4.7%	12.9%	i	-182.8%[0.0737 µM]	-4.6%
CCCCC(O)(CCCC)C(=O)NN(C(=O)OC)c1ccccc1	i	-10.6%	-0.1%	i	2.1%	-0.8%
Cc1ncc2c(c1CNC(=O)c1ccc3c(c1)OCO3)CCN(C(=O)C1Cc3ccccc3O1)C2 (stereo not given)	nt	nt	nt	nt	nt	-0.9%
COc1ccc(CCNC(=O)/C=C/c2ccc3ccccc3n2)cc1OC	18.4µM*	-5.0%	20.6µM*	?	16.4µM*	-1.1%
Cc1ccc(C)n1-c1cccc(S(=O)(=O)N2CCOCC2)c1	i	-0.8%	?	i	18.4µM*	1.4%
CCCC(O)(CCC)C(=O)NN(C(=O)CCl)c1ccccc1	i	0.2%	?	i	14.6µM*	4.4%
S=C(NCCc1ccccn1)Nc1ccc(Cl)c(Cl)c1	23.1µM*	-0.5%	-0.8%	i	?	0.5%
COc1ccc(NC(=O)c2ccc(COCC(F)(F)F)cc2)cc1OC	20.6µM*	-1.1%	-4.0%	i	6.8%	6.4%
COc1cc(C(=O)OCC(=O)NCc2ccc(F)cc2)ccc1OCC(C)C	i	nt	-1.4%	23.1µM*	9.3%	?
C=C1CC(C(=O)N/N=C/c2ccc(O)cc2)C1	i	-3.6%	16.4µM*	i	-4.2%	4.5%
O=C1C=C(O)c2ccccc2C1=O	nt	nt	nt	nt	nt	-1.9%
SMILES	KB-V1 cytotox	TSG101-PTAP inh	SW480 rerep	KB-3-1 tox	MCF10A rereplic	PINK1 expr mod
c1ccc(-c2nc(NCc3ccco3)c3ccccc3n2)nc1	?	-0.8%	5.8µM*	5.8µM*	?	0.7%
Cc1nc(N2CCCC2)ncc1C(=O)N1CCN(c2ccccc2F)CC1	i	nt	nt	i	nt	1.5%
O=C(Nc1ncc(Cc2ccccc2Cl)s1)c1ccc2c(c1)CC(c1ccccc1)OC2=O (stereo not given)	i	nt	nt	i	nt	0.3%
Cc1nc(NC(=O)c2ccco2)sc1-c1csc(Nc2ccc(Cl)cc2Cl)n1	?	-0.5%	?	i	16.4µM*	-0.5%
O=c1c2cnn(-c3ccccc3)c2ncn1Cc1ccccc1	20.6µM*	-0.8%	-10.4%	i	-0.7%	1.8%
COc1cc(C(=S)N2CCCC2)cc(OC)c1OC	i	-3.2%	-19.9%	i	3.66µM*	5.6%
CN(C)S(=O)(=O)c1cccc(NC(=O)c2cc(-c3cccs3)nn2-c2ccccc2)c1	5.8µM*	-0.1%	?	i	?	4.0%
COc1cc(CC(=O)N2CCc3ccccc32)cc(OC)c1OC	?	-6.6%	1.9%	i	2.0%	-2.6%
C[C@@H](NC(=O)CN(c1ccccc1)S(=O)(=O)N(C)C)c1ccccc1	i	nt	nt	i	nt	-1.4%
COc1cc(Nc2c3c(nc4ccccc24)CCCC3)cc(OC)c1OC	i	0.2%	-0.5%	?	0.2%	?
O=C(Cn1cnc([N+](=O)[O-])n1)N/N=C/c1ccc(O)cc1O	i	-0.7%	11.6µM*	i	-1.2%	-1.7%
CCC(=O)NCCCc1nc2ccccc2n1Cc1ccccc1F	i	-4.8%	-43.3%	i	-13.0%	1.3%
Cc1ccc(/C=C/c2nc3ccccc3c(=O)n2CCc2ccccc2)cc1	2.59µM*	0.1%	10.0%	i	?	11.5%
CC1CCc2nc3ccccc3c(C(=O)OCC(=O)NC3CCS(=O)(=O)C3)c2C1 (stereo not given)	i	-0.1%	1.0%	i	-1.8%	-0.9%
CCOC(=O)Nc1nc(-c2ccccc2)c(C(=O)c2ccc(Cl)cc2)s1	1.3µM*	-8.5%	2.91µM*	1.16µM*	?	6.8%
C/C(=N\NC(=O)Cn1nc(C)c(Br)c1C)c1cccs1	14.6µM*	-3.4%	2.5%	i	-0.8%	13.3%
Cc1cc(/C=N/NC(=O)c2cccc(F)c2)c(C)n1-c1ccccc1	i	-5.9%	4.5%	i	18.4µM*	9.7%
CC(=O)N1c2ccccc2C(=O)C1N1CCN(c2cccc(Cl)c2)CC1 (stereo not given)	i	nt	nt	i	nt	2.4%
COc1cc(C2=NOC(C(=O)NC3CCCCC3)C2)cc(OC)c1OC (stereo not given)	9.2µM*	-10.5%	-0.4%	i	1.0%	-0.2%[38.3 µM]
CCOc1ccc(-c2ccc(SC)nn2)cc1	11.6µM*	0.1%	5.3%	?	-5.5%	0.8%
